Laboratory results from PubChem BioAssay (NCI).
Where “and” joins values, the source holds several entries; their conditions need not be identical. Identical values can stand only once. About 83,000 compounds went through this panel and 20% of them were active in at least one assay; those are over-represented in the sample as a whole.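 Plates (96-well) were seeded with cells, treated with compound at one concentration, and incubated for 48 hours before percent growth was determined.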 Calls of active or inactive are those of the source. Rule for the calls: active = growth percent below 10; inactive = the rest.

Legend:
Assay in all cases: NCI-60 one-dose screen, 48 h (100 = growth as untreated, 0 = no growth, -100 = all killed)
Conditions in all cases: 10 µM unless noted
NCI-H23 lung = system: NCI-H23 lung
NCI-H226 lung = system: NCI-H226 lung
NCI-H322M lung = system: NCI-H322M lung
NCI-H460 lung = system: NCI-H460 lung
NCI-H522 lung = system: NCI-H522 lung
A549/ATCC NSCLC = system: A549/ATCC NSCLC
786-0 renal = system: 786-0 renal
COLO 205 colon = system: COLO 205 colon
DU-145 prostate = system: DU-145 prostate
K-562 leukemia = system: K-562 leukemia
MDA-MB-231 breast = system: MDA-MB-231 breast
SF-268 CNS = system: SF-268 CNS
SF-295 CNS = system: SF-295 CNS
SF-539 CNS = system: SF-539 CNS
UACC-257 melanoma = system: UACC-257 melanoma
M14 melanoma = system: M14 melanoma
HOP-62 NSCLC = system: HOP-62 NSCLC
MALME-3M melanoma = system: MALME-3M melanoma
RXF 393 renal = system: RXF 393 renal
HOP-92 NSCLC = system: HOP-92 NSCLC

Measured: growth

CC(Oc1ccc(-c2ccccc2)cc1)C(=O)O (stereo not given)
inactive: NCI-H23 lung 106% | NCI-H226 lung 95.5% | NCI-H322M lung 102% | NCI-H460 lung 103% | NCI-H522 lung 99.8% | A549/ATCC NSCLC 96.5% | 786-0 renal 101% | COLO 205 colon 102% | DU-145 prostate 113% | K-562 leukemia 112% | MDA-MB-231 breast 108% | SF-268 CNS 105% | SF-295 CNS 102% | SF-539 CNS 99.6% | UACC-257 melanoma 99.2% | M14 melanoma 102%

CC1=C2[C@H]3OC(=O)[C@@H](C)[C@@H]3CC[C@@]2(C)C=CC1=O
inactive: NCI-H23 lung 54.5% | NCI-H226 lung 92% | NCI-H322M lung 85.8% | HOP-62 NSCLC 111% | NCI-H460 lung 116% | NCI-H522 lung 123% | 786-0 renal 106% | COLO 205 colon 96.7% | DU-145 prostate 109% | K-562 leukemia 110% | MALME-3M melanoma 87.3% | MDA-MB-231 breast 112% | SF-268 CNS 107% | SF-295 CNS 106% | SF-539 CNS 83.3% | M14 melanoma 120%

O=C(O)CNCP(=O)(O)O
inactive: NCI-H23 lung 107% | NCI-H226 lung 103% | NCI-H322M lung 106% | HOP-62 NSCLC 109% | NCI-H460 lung 119% | NCI-H522 lung 98.2% | A549/ATCC NSCLC 102% | 786-0 renal 106% | COLO 205 colon 119% | DU-145 prostate 121% | K-562 leukemia 101% | MDA-MB-231 breast 117% | RXF 393 renal 121% | SF-268 CNS 113% | SF-295 CNS 107% | SF-539 CNS 115% | UACC-257 melanoma 107% | M14 melanoma 101%

N#CCCc1ccccc1
inactive: NCI-H23 lung 104% | NCI-H226 lung 95.4% | NCI-H322M lung 105% | NCI-H460 lung 112% | NCI-H522 lung 95.3% | 786-0 renal 106% | COLO 205 colon 109% | DU-145 prostate 119% | K-562 leukemia 108% | MALME-3M melanoma 113% | MDA-MB-231 breast 107% | RXF 393 renal 114% | SF-268 CNS 106% | SF-295 CNS 108% | SF-539 CNS 96.2% | UACC-257 melanoma 95% | M14 melanoma 106%

C[N+]12CCC34C5=CC(=O)C(=O)C=C5[N+]5(C)C(=O)CC6OCC=C(C1)C(CC32)C6C45 (stereo not given)
inactive: NCI-H23 lung 117% | NCI-H226 lung 98.6% | NCI-H322M lung 98.5% | HOP-62 NSCLC 102% | NCI-H460 lung 105% | A549/ATCC NSCLC 106% | 786-0 renal 112% | COLO 205 colon 101% | DU-145 prostate 102% | K-562 leukemia 97.6% | MALME-3M melanoma 99.4% | MDA-MB-231 breast 97.6% | RXF 393 renal 93.1% | SF-268 CNS 111% | SF-295 CNS 93% | SF-539 CNS 97.5% | UACC-257 melanoma 113% | M14 melanoma 118%

N#Cc1ccc(Cl)cc1
inactive: NCI-H23 lung 111% | NCI-H226 lung 109% | NCI-H322M lung 119% | HOP-62 NSCLC 105% | NCI-H460 lung 122% | A549/ATCC NSCLC 103% | 786-0 renal 108% | COLO 205 colon 117% | DU-145 prostate 117% | K-562 leukemia 99.4% | MALME-3M melanoma 115% | MDA-MB-231 breast 108% | RXF 393 renal 120% | SF-268 CNS 108% | SF-295 CNS 113% | SF-539 CNS 108% | UACC-257 melanoma 104% | M14 melanoma 106%

CN(C)c1ccc([N+](=O)[O-])c([N+](=O)[O-])c1
inactive: NCI-H23 lung 109% and 96.9% | NCI-H226 lung 113% and 105% | HOP-62 NSCLC 113% and 122% | NCI-H460 lung 110% and 109% | HOP-92 NSCLC 101% and 104% | A549/ATCC NSCLC 101% and 88.3% | 786-0 renal 116% and 106% | COLO 205 colon 106% and 122% | DU-145 prostate 103% and 113% | K-562 leukemia 113% and 104% | MALME-3M melanoma 100% | MDA-MB-231 breast 98.4% and 99.1% | RXF 393 renal 111% and 95.3% | SF-268 CNS 106% and 111% | SF-295 CNS 112% and 106% | SF-539 CNS 128% and 104% | UACC-257 melanoma 95.7% and 88.2% | M14 melanoma 99.4% and 93.7%
-70.3% (active) and 64.7% (inactive): NCI-H522 lung

COCC1OC2OC3C(COC)OC(OC4C(COC)OC(OC5C(COC)OC(OC6C(COC)OC(OC7C(COC)OC(OC8C(COC)OC(OC1C(O)C2O)C(O)C8O)C(O)C7O)C(O)C6O)C(O)C5O)C(O)C4O)C(O)C3O (stereo not given) (tested in a mixture with another compound)
inactive: NCI-H23 lung 102% | NCI-H226 lung 102% | NCI-H322M lung 134% | NCI-H460 lung 109% | NCI-H522 lung 109% | A549/ATCC NSCLC 109% | 786-0 renal 139% | COLO 205 colon 127% | DU-145 prostate 113% | K-562 leukemia 99.5% | MALME-3M melanoma 127% | MDA-MB-231 breast 115% | RXF 393 renal 129% | SF-268 CNS 105% | SF-295 CNS 111% | SF-539 CNS 111% | UACC-257 melanoma 117% | M14 melanoma 105%

CCCCCCCCCCCCCCCCCCn1cc[n+](C)c1
inactive: K-562 leukemia 28.3% and 17.9%
active: NCI-H23 lung -48.9% and -44.3% | NCI-H226 lung -54% and -61.7% | HOP-62 NSCLC -58.6% and -74.1% | NCI-H460 lung -62.9% and -51.3% | HOP-92 NSCLC -51.3% and -66.2% | NCI-H522 lung -74.9% and -74.3% | A549/ATCC NSCLC -15.2% and -47.2% | 786-0 renal -74.9% and -81.7% | COLO 205 colon 1.82% and -47.3% | DU-145 prostate -54% and -62.3% | MALME-3M melanoma -33.7% and -30.7% | MDA-MB-231 breast -66.2% and -80.2% | RXF 393 renal -28.3% and -62.1% | SF-268 CNS -45.4% and -45.3% | SF-295 CNS -10.4% and -21.5% | SF-539 CNS -85.2% and -82.9% | UACC-257 melanoma -38% and -47.9% | M14 melanoma -62.4% and -49.9%

O=Cc1cn(Cc2ccccc2)c2ccccc12
inactive: NCI-H23 lung 80.1% | NCI-H226 lung 28.2% | HOP-62 NSCLC 65.8% | NCI-H460 lung 20.9% | HOP-92 NSCLC 74.4% | NCI-H522 lung 121% | A549/ATCC NSCLC 76.6% | 786-0 renal 87.6% | COLO 205 colon 15.4% | DU-145 prostate 108% | K-562 leukemia 53.3% | MALME-3M melanoma 127% | MDA-MB-231 breast 92.7% | RXF 393 renal 67.6% | SF-268 CNS 104% | SF-295 CNS 99.5% | SF-539 CNS 95.1% | UACC-257 melanoma 37.8% | M14 melanoma 117%

N#CC(C#N)=C(C#N)C#N
inactive: NCI-H23 lung 106% | NCI-H226 lung 101% | NCI-H322M lung 103% | HOP-62 NSCLC 108% | NCI-H460 lung 106% | A549/ATCC NSCLC 99.9% | 786-0 renal 101% | COLO 205 colon 114% | DU-145 prostate 110% | K-562 leukemia 108% | MALME-3M melanoma 108% | MDA-MB-231 breast 106% | RXF 393 renal 111% | SF-268 CNS 96% | SF-539 CNS 93.7% | UACC-257 melanoma 97.8% | M14 melanoma 102%

C=C[Se]CC(=O)/C=C/c1ccccc1
inactive: NCI-H23 lung 70.1% | NCI-H226 lung 98% | HOP-62 NSCLC 13% | NCI-H460 lung 12.8% | HOP-92 NSCLC 104% | NCI-H522 lung 89.2% | A549/ATCC NSCLC 32.3% | 786-0 renal 102% | COLO 205 colon 109% | DU-145 prostate 87.5% | K-562 leukemia 93.9% | MALME-3M melanoma 97.5% | MDA-MB-231 breast 94.3% | RXF 393 renal 114% | SF-268 CNS 94.8% | SF-539 CNS 95.2% | UACC-257 melanoma 92.7% | M14 melanoma 73.5%
active: SF-295 CNS 3.93%

Cc1ccc(C(=O)O[C@H](C(=O)O)[C@H](OC(=O)c2ccc(C)cc2)C(=O)O)cc1
inactive: NCI-H23 lung 102% | NCI-H226 lung 104% | NCI-H322M lung 104% | HOP-62 NSCLC 110% | NCI-H460 lung 115% | NCI-H522 lung 119% | A549/ATCC NSCLC 103% | 786-0 renal 101% | COLO 205 colon 108% | DU-145 prostate 110% | K-562 leukemia 89.9% | MALME-3M melanoma 107% | RXF 393 renal 115% | SF-268 CNS 105% | SF-295 CNS 118% | SF-539 CNS 102% | UACC-257 melanoma 94% | M14 melanoma 100%

O=C=Nc1ccc(Br)cc1
inactive: NCI-H23 lung 101% | NCI-H226 lung 98.8% | NCI-H322M lung 100% | HOP-62 NSCLC 119% | NCI-H460 lung 103% | NCI-H522 lung 100% | A549/ATCC NSCLC 113% | 786-0 renal 95.5% | COLO 205 colon 111% | DU-145 prostate 107% | K-562 leukemia 99.6% | MALME-3M melanoma 108% | MDA-MB-231 breast 108% | RXF 393 renal 103% | SF-268 CNS 111% | SF-295 CNS 94.8% | SF-539 CNS 110% | UACC-257 melanoma 110% | M14 melanoma 100%

CC(=O)Nc1nc2c(s1)C1=CC[C@H]3[C@@H]4CC[C@H](OC(C)=O)[C@@]4(C)CC[C@@H]3[C@@]1(C)CC2
active: RXF 393 renal 7.7%
inactive: NCI-H23 lung 69.7% | NCI-H226 lung 91.7% | HOP-62 NSCLC 55.6% | NCI-H460 lung 64.1% | HOP-92 NSCLC 87.2% | NCI-H522 lung 39.3% | A549/ATCC NSCLC 54% | 786-0 renal 32% | COLO 205 colon 67.3% | DU-145 prostate 72.1% | K-562 leukemia 35.1% | MALME-3M melanoma 66.5% | MDA-MB-231 breast 80.3% | SF-268 CNS 58.4% | SF-295 CNS 29.4% | SF-539 CNS 14% | UACC-257 melanoma 79.2% | M14 melanoma 39.7%
